Source: PubChem BioAssay AID2284202 (EPA ToxCast)
The source made the active and inactive calls. The calls were made as follows: active = hit-call score of the fitted dose curve at least 0.9, where 1 is the maximum; inactive = score below 0.9.

These molecules were tested against human Dopamine Transporter (DAT), SLC6A3 (gene 6531) (UniProt Q01959) (assay: ERF_FR_TR_hSLC6A3: Eurofins (ERF) Radioligand Binding LeadHunter Assay for human Dopamine Transporter (DAT) Antagonism, conducted at France lab site).
Sequence of human Dopamine Transporter (DAT), SLC6A3 (gene 6531) (Q01959 whole entry, looked up): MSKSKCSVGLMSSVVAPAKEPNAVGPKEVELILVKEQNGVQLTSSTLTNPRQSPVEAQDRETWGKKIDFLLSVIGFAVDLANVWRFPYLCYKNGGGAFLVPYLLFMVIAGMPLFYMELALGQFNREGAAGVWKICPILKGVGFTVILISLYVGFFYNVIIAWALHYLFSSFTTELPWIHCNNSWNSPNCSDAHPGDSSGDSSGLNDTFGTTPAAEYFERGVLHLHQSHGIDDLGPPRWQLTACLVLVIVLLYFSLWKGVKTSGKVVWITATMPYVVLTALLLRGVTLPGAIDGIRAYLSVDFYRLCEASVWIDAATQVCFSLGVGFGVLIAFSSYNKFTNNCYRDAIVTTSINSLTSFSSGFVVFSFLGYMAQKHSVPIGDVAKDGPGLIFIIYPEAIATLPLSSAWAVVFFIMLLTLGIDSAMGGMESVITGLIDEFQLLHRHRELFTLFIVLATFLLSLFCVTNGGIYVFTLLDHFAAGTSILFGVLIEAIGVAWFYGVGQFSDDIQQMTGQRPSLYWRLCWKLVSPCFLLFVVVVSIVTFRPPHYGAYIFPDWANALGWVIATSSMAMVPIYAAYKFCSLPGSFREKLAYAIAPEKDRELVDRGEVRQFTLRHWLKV
Method: ERF_FR_TR_hSLC6A3 is a biochemical, single-readout assay that uses extracted gene-proteins in a cell-free assay. Measurements were taken 2 hour after chemical dosing in a 96-well plate. See DAT Human Dopamine Transporter Binding (Antagonist Radioligand) Assay, Cerep.ERF_FR_TR_hSLC6A3 is an assay component calculated from the ERF_FR_TR_hSLC6A3 assay. It is designed to measure radioligand binding using a type of binding reporter as detected by scintillation counting with radiometry technology.Data from the assay component ERF_FR_TR_hSLC6A3 was analyzed at the assay endpoint, ERF_FR_TR_hSLC6A3, in the positive analysis fitting direction relative to DMSO as the negative control and baseline of activity. Using a type of binding reporter, loss-of-signal activity can be used to understand changes in binding as they relate to gene SLC6A3. To generalize the intended target to other relatable targets, this assay endpoint is annotated to the transporter intended target family, where the subfamily is SLC6 / Monoamine.
Human cells are incubated for 120 minutes at 4C with [3H]BTCP (4 nM) ligand and BTCP as control inhibitor. Test Sample Requirements: Minimum for 1) Screen: 60 ul of 10 mM stock -OR- 1 mg (pre-weighed) for 10 uM final testing. 2) Dose Response: 90 ul of 10 mM stock -OR- 1 mg (pre-weighed) for a top concentration at 10 uM.

| Compound | AC50 |
| --- | --- |
| COc1cc(CCC(=O)CC(=O)CCc2ccc(O)c(OC)c2)ccc1O | 2970 nM (active) |
| O=C(/C=C/c1ccc(O)cc1)CC(=O)/C=C/c1ccc(O)cc1 | 2890 nM (active) |
